The test addresses Tumor necrosis factor receptor superfamily member 10B (Homo sapiens) (UniProt O14763). The test is described as follows: viability loss of caspase-8 NB7 cells with TRAIL – with/without TRAIL, luminescence panel, confirmation (AID 651596). Particulars: NB7 neuroblastoma + caspase-8, TRAIL sensitization, NB7 Caspase-8, with TRAIL, mean of runs, at 10 µM, stronger effect = higher value.
Sequence of Tumor necrosis factor receptor superfamily member 10B (Homo sapiens) (O14763 whole entry, looked up): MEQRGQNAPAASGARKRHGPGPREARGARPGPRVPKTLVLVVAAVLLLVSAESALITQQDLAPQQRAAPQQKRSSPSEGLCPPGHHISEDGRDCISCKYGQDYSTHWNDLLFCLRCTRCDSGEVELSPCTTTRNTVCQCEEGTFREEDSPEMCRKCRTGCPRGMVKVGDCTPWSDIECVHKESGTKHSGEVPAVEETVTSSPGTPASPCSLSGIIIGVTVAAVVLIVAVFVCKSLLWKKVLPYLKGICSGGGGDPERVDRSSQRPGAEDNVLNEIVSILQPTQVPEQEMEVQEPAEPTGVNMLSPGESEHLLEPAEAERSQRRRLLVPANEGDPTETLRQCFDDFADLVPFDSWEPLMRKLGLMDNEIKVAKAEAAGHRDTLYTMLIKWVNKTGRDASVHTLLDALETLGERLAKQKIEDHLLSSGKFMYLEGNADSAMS
On to `Cc1ccc(C(=O)Nc2nc3c(s2)CCCC3)o1`, for which the activity stood at 70.4%. For the molecule `O=C(NOCc1ccccc1)c1ccc(Cl)cc1Cl`, the activity was 62.6%.

Take `CC(=O)Nc1cc(-c2cccc(C(=O)NCCN(C)C)c2)cn2c(-c3cccc(C(F)(F)F)c3)cnc12`: the activity amounted to 65.3%. Then `COC(=O)[C@@H]1Cc2c([nH]c3ccccc23)C(C)(C)N1C(=O)CCl`, with 99%; and `O=C(NC1=NCCS1)c1cccs1`, with -8.57%. As to `COc1ccc(C(=O)/C=C/Nc2cccc(O)c2)cc1`, the activity came out at 75.9%. To `O=C(Oc1cccc(/C=N/NC(=O)c2ccccn2)c1)c1ccc([N+](=O)[O-])cc1` belongs 42.9%; to `Cc1ccc(C2CC(c3cccs3)=NN2C(=O)CCl)cc1` (stereo not given), 98.8%; to `COc1ccccc1OCCNC(=O)c1ccc2c(c1)OCCO2`, 41%.

Consider `Cc1nc2sc(-c3ccccc3)cc2c(=O)n1N`, for which the activity is 59.7%. For the molecule `CCCC(=O)OCCNc1cc(Sc2nccn2C)c2nonc2c1[N+](=O)[O-]`, the activity amounted to 35.8%.

For `O=C(CCl)N=c1sccn1Cc1ccc(Cl)cc1Cl`, the activity was 99.3%. For `Cc1ccc(C(=O)Nc2ccc3c(c2)OCCO3)cc1`, the activity amounted to 90.4%. To `O=C(Nc1ccc(N2CCN(Cc3ccccc3F)CC2)cc1)c1ccc([N+](=O)[O-])o1` belongs 99%.

In the case of `CNC(=S)N1N=C(c2ccccc2)CC1c1ccc(Br)cc1` (stereo not given), the activity was -12.4%. For the molecule `Cc1c(C(=O)N2CCc3ccccc32)oc2ccccc12`, the activity came to 48.2%.

With `CN(C)c1ccc(/C=N/NC(=O)c2ccccn2)cc1`, the activity is 74.7%. Take `CCOc1ncccc1C(=O)OCC(=O)Nc1ccc(-c2nc3ccc(C)cc3s2)cc1`: the activity was 60.9%. To `COc1cc2c3nnc(-c4ccc(F)cc4)c-3cn(Cc3ccc(C)cc3)c2cc1OC` belongs 24.2%; to `Cc1ccc(-c2nn3c(C)nnc3c3ccccc23)cc1S(=O)(=O)NCc1ccccc1`, 48.2%. Then `CCOc1ccc(NC(=O)Nc2cccnc2)cc1`, with 55.2%.

Take `COc1ccc(Cn2c(SCc3cc(C)ccc3C)nc3cc(OC)c(OC)cc3c2=N)cc1`: the activity is 94.9%. To `O=C1N(c2ccccc2)CCN1c1ccccc1` belongs 67.2%; to `CC1=C(C(=O)N(C)C)CC(CC(=O)NCCN2CCOCC2)C(=O)N1CCCN1CCCC1=O` (stereo not given), -0.625%; to `CC(=O)c1ccccc1OCC(O)CN1CCN(CCN2C(=O)c3cccc4cccc(c34)C2=O)CC1` (stereo not given), 45.6%. With `CCc1ccc(C(=O)Nc2cc(C)ccc2F)s1`, the activity is -9.2%. Consider `COCCOCCn1c(/C=C/c2ccccc2)nc2ccccc21`, for which the activity turned out to be 65.4%.

In the case of `COc1ccc(CC(N)c2csc(NC(=O)Nc3cccc(C(F)(F)F)c3)n2)cc1` (stereo not given), the activity worked out at 39.6%. With `CC(C)(CNC(=O)c1ccc([N+](=O)[O-])c(Cl)c1)CNC(=O)c1ccc([N+](=O)[O-])c(Cl)c1`, the activity stood at 54.5%. Turning to `O=C(/C=C/c1cccnc1)/C=C/c1cccnc1`, the activity came out at 91.5%. Consider `O=C(N/N=C\c1cccc(OC(=O)c2ccco2)c1)c1ccc2c(c1)OCO2`, for which the activity is 83%. Take `N/C(=N\OC(=O)c1ccccc1)c1ccn[nH]1`: the activity was 68.7%. Consider `O=C(Nc1ccccc1)c1cn2ccccc2n1`, for which the activity is 54.9%. On to `Cc1ccc(NC(=O)c2ccccc2)s1`, for which the activity stood at 40.7%.

Consider `Clc1nc2ccccc2cc1/C=N/Nc1nc2ccccc2[nH]1`, for which the activity turned out to be 86.2%.

With `CCc1nnc(NC(=O)c2nc(S(=O)(=O)Cc3cccc(C)c3)ncc2Cl)s1`, the activity was determined as 97.6%.

Take `COc1cccc(NC(=O)Nc2ccc3c(c2)nc(C)n3C)c1`: the activity was 83.7%. For `O=C(Nc1nnc(/N=C/c2ccco2)s1)c1ccc(F)cc1`, the activity is 39.8%.

With `C/C(=N\NC(=O)c1ccc(Cl)cc1)c1cccs1`, the activity was determined as 80.1%. Regarding `O=C(CCS(=O)(=O)c1ccccc1)Nc1ccc(-c2nc3ccccc3s2)cc1`, the activity came to 58%.
